GCN5L2 inh = blocks human GCN5L2 histone acetyltransferase; 390,000 compounds, 0.21% hits; GCN5L2 HAT assay, ThioGlo1 CoA-SH fluorescence; Q92830; Potency, µM (titrated, usually from 58.9 µM), usual class: inhibitors
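Fluorescence readout, Ex340nm/Em540nm: ThioGlo1 (50uM final) reacts with free CoA thiol released as 20nM GCN5L2 acetylates H3(1-25) peptide (75uM) using acetyl-CoA (70uM). Compound and enzyme sat 15 min beforehand; 20 min room-temperature reaction.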
PGK inhibitor = inhibitors of T. brucei phosphoglycerate kinase; P07378; AID 602233; PGK/GAPDH coupled, Kinase-Glo luminescence, 60 min; 380,000 compounds, 0.043% hits; Potency, µM (top dose mostly 57.5 µM), hits mostly inhibitors; further: nearly all actives have a fitted effect of over 60% in size
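Recombinant glycosomal PGK reaction used 1,3-bisphosphoglycerate generated in-well by GAPDH (100nM final) in 100mM TEA pH 7.6, 5mM MgCl2, 0.01% Tween-20. After 60 minutes at room temperature, ATP was read by Kinase-Glo Plus luminescence end-point.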
Tb PFK inh-1 = blocks T. brucei phosphofructokinase; O15648; T. brucei PFK, ADP-Glo luminescence; Potency, µM (doses to about 57.5 µM), hits mostly inhibitors; 330,000 compounds, 0.17% hits; AID 485367; further: nearly all actives have a fitted effect of over 60% in size
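In TEA buffer at pH 8.0 with 5 mM MgCl2, enzyme (1.25 nM) converted F6P (0.5 mM) and ATP (0.1 mM) for 45 min at room temperature. ADP product was read by luciferase luminescence.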
GLS inhibitor = blocks human kidney-isoform glutaminase activity; O94925; Potency, µM (series often up to 45.5 µM), hits mostly inhibitors; GLS enzymatic activity, qHTS titration; 410,000 compounds, 0.21% hits
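Read-out is an Amplex red fluorescence increase coupled through glutamate oxidase and HRP, measured before and after 30 min room-temperature incubation. hKGA is in 45 mM KH2PO4 (pH 8.2) with 0.02% Tween-20; glutamine added as 1mM solution.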
USP2a inh = blocks human ubiquitin-specific protease USP2a. O75604. USP2 core, Ub-CHOP2 coupled fluorogenic reporter, 485/531. Potency, µM (highest dose often 38.3 µM), most hits filed as inhibitors. 330,000 compounds, 0.01% hits. AID 463254
Target sequence (O75604 whole entry, looked up): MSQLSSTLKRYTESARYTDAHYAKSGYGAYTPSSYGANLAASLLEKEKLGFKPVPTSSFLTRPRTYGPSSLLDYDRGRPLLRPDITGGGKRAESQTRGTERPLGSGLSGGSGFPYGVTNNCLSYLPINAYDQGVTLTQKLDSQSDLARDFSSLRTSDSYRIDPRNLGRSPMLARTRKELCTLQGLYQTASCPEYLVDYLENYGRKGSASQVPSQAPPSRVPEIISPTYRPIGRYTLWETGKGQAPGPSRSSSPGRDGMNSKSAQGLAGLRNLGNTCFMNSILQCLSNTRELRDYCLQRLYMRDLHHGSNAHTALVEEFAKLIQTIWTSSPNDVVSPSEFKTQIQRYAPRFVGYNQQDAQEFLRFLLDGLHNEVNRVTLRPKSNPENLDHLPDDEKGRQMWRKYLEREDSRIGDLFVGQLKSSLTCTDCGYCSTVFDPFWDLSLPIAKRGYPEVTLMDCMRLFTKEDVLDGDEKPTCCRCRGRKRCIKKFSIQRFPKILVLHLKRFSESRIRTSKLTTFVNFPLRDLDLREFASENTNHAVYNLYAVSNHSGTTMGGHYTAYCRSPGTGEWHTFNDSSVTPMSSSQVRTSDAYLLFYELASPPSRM
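USP2 core (10nM final) preincubated 30min RT with compound in 20mM Tris-HCl pH 8.0, 2mM CaCl2, 2mM beta-mercaptoethanol, 0.05% CHAPS; 25nM Ub-CHOP2 plus 25nM reporter substrate added, fluorescence (Ex485/Em531) read after 60min.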
Tb PFK KinaseGlo = inhibits T. brucei PFK measured by ATP depletion. shares compounds with Tb PFK inh-1. Tb PFK enzyme, ATP depletion, Kinase-Glo Plus luminescence. Potency, µM (highest dose often 57.5 µM). 1,100 compounds, 47% hits. AID 504636; calls by dose curve; further: nearly all actives have a fitted effect of over 60% in size
Tb PFK inh-2 = validation of T. brucei phosphofructokinase inhibitors. shares compounds with Tb PFK inh-1. purified T. brucei PFK, ADP-Glo luminescence, 45 min. Potency, µM (highest dose often 57.5 µM), actives largely listed as inhibitors. 1,100 compounds, 41% hits. AID 504637; further: nearly all actives have a fitted effect of over 60% in size
A number is an active result; – = inactive; ? = inconclusive; · = no result shown; [ ] = dose if it differs, or a comment. This is a sample that favours compounds with a hit; in the whole collection about 0.52% have one here. Unless noted, the call rests on the fitted dose curve; in most records, active means well fitted curve in the direction sought with a large enough effect; inconclusive means small, poorly fitted or top-dose-only effect, or another doubt; inactive means no such curve, though single readings can be large; an effect the other way counts as inactive or inconclusive.

SMILES	GCN5L2 inh	PGK inhibitor	Tb PFK inh-1	GLS inhibitor	USP2a inh	Tb PFK KinaseGlo	Tb PFK inh-2
COc1cc(/C=C/c2ccc3cccc([N+](=O)[O-])c3n2)ccc1OCC(=O)O	–	–	?	?	–	–	–
c1ccc(OCCN2C3=NCCN3c3ccccc32)cc1	–	–	21.3µM	–	–	23.9µM	?
C=C1C(O)C2OC3(CCC(/C=C/C(C)C4CC(C)=CC5(OC(CC(C)(O)C(=O)O)CCC5O)O4)O3)CCC2OC1C(O)CC(C)C1OC2(CCCCO2)CCC1C (configuration not stated)	–[2.33 µM]	·	·	·	·	·	·
NC(=O)Nc1ccc(Cl)cc1	–	–	21µM	–	–	24µM	30µM
C[C@H](N)C(=O)c1ccccc1	·	·	·	–	·	·	·
S=C(c1ccc(Br)cc1)N1CCN(Cc2ccccc2)CC1	–	–	?	–	–	8.5µM	27µM
CCN(CC)C(=O)c1ccc(NC(=O)Cn2nc(-c3ccc(C)cc3)c3ccccc3c2=O)cc1	–	–	·	–	·	·	·
Cc1cc(C(=O)Nc2ccccc2)nn1C(C)(C)C	–	–	–	–	–	·	·
CC(CS(=O)(=O)c1ccc2c(c1)NC(=O)CS2)C(=O)N1CCN(c2cccc(Cl)c2)CC1 (configuration not stated)	–	?	15.1µM	–	–	21.3µM	12µM
CN1C2CCC1C(C(=O)O)C(O)C2 (configuration not stated)	–	–	–	–	–	·	·
Nc1ncccc1OCc1ccc(Cl)c(Cl)c1	–	–	13µM	–	–	5.4µM	17µM
CCOC(=O)C1(c2ccccc2)CCN(CCc2ccc(NC(=O)CCC(=O)O)cc2)CC1	·	–	·	–	·	·	·
O=C1/C(=C/c2ccc(O)c(O)c2)Oc2cc(O)ccc21	–	–	?	8.91µM	–	–	?
CCc1nnc(NC(=O)CSc2nc(C)c3c(c2C#N)CCCC3)s1	–	–	?	–	–	–	–
CCc1ccccc1NC(=O)CSc1nnc([C@@H](N)Cc2c[nH]c3ccccc23)o1	–	–	–	–	–	·	·
CC(CS(=O)(=O)c1ccc2c(c1)NC(=O)CS2)C(=O)NCc1ccccc1Cl (configuration not stated)	–	7.94µM	13.5µM	11.2µM	–	1.69µM	1.9µM
COc1cc(/C=C(/C)[N+](=O)[O-])ccc1OCc1ccccc1Cl	–	–	–	–	–	·	·
COC(=O)[C@@H]1C[C@H](OC(C)=O)C(=O)[C@H]2[C@@]1(C)CC[C@H]1C(=O)O[C@H](c3ccoc3)C[C@]21C	–	·	·	·	·	·	·
COc1ccccc1/C=C/C(=O)NCC(=O)N/N=C/c1ccccc1[N+](=O)[O-]	–	–	?	–	–	–	?
CN1CCN(Cc2cc(C(C)(C)C)c(O)c(C(C)(C)C)c2)CC1	–[0.501 µM]	–	–	–	–	·	·
CC(C)(C)C(=O)[C@@H]1[C@@H]2C(=O)N(c3ccc4c(c3)OCCO4)C(=O)[C@@H]2C2c3ccccc3C=CN21 (some centres not stated)	?	–	?	–	–	–	–
O=c1ccc2c(-c3ccccc3)c3ccc(O)cc3oc-2c1	?	–	12µM	–	?	–	–
C=CCNC(=O)N1CCc2[nH]c3ccc(F)cc3c2C1	–	·	?	–	–	?	?
Fc1cccc(NCc2ccoc2)c1	–	–	?	–	–	12µM	19µM
O=P(Nc1cccc(F)c1)(Oc1ccccc1F)Oc1ccccc1F	–	–	–	–	–	·	·
SMILES	GCN5L2 inh	PGK inhibitor	Tb PFK inh-1	GLS inhibitor	USP2a inh	Tb PFK KinaseGlo	Tb PFK inh-2
CC1C=CC(C)C(C(=O)O)C1C(=O)O (configuration not stated)	–	?	?	–	–	?	?
COc1cc(N[C@@H](C)CCCN)c2ncccc2c1	–	·	·	–	·	–	–
O=c1c(-c2ccccc2)c(O)c2ccccc2n1-c1ccccc1	–	–	–	–	–	·	·
CCC1(C)CC(C(N)=S)CCO1 (configuration not stated)	?	–	?	?	–	·	·
Fc1cccc(NCc2cn3ccccc3n2)c1	–	–	12µM	–	–	?	–
O=C(O)CCC(=O)Nc1ccc(SSc2ccc(NC(=O)CCC(=O)O)cc2)cc1	–	–	?	?	–	8.5µM	17µM
COc1cc(/C=C/c2ccc3c([N+](=O)[O-])cccc3n2)ccc1OCC(=O)O	–	–	?	–	–	–	?
Nn1c(Cc2cccc3ccccc23)n[nH]c1=S	–	–	?	–	–	1.5µM	2.1µM
